Experimental data published in PubChem BioAssay AID1159580 (chemical genetic matrix, 2015).
Several values for one entry are separate records, joined by “and”; a condition that tells them apart may be missing. Equal values may be shown once. Hit rate of the full screen: of about 5,500 compounds, about 2,000 (36%) were called active. About 18% were inconclusive and are not listed. No stated cut-off is given here; in the data, active means normalized growth mostly below about 0.91 (no sharp cut-off); inconclusive means no clear call, values can overlap the other calls; inactive means mostly above about 0.92. The list shows a part of the results.

Experiment: chemical genetic growth profiling, strain panel (AID 1159580);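 further: tested at 20 µM; growth read once vehicle control cultures reached saturation at 30 °C; 1 = growth at the plate median or of vehicle wells; lower values mean less growth of the strain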
Settings: S. cerevisiae deletion strains, growth OD

Measured: normalized growth

CC(=O)OC1CCC2(C)C3CC(=O)C4(C)C(CC5OC6(CCC(C)CO6)[C@@H](C)C54)C3CC[C@H]2C1 (stereo not given in full)
inactive: locus YAL013W, strain DEP1, hits give low values 0.982 | locus YAL021C, strain ccr4, hits give low values 0.987 | locus YAL026C, strain drs2, hits give low values 0.991 | locus YAL030W, strain snc1, hits give low values 0.981 | locus YBL061C, strain skt5, hits give low values 0.982 | locus YBR009C, strain hhf1, hits give low values 0.991 | locus YBR021W, strain FUR4, hits give low values 1.07 | locus YBR023C, strain chs3, hits give low values 0.994 | locus YBR171W, strain sec66, hits give low values 0.984 | locus YBR229C, strain ROT2, hits give low values 0.99 | locus YBR231C, strain swc5, hits give low values 1.01 | locus YBR279W, strain paf1, hits give low values 0.987 | locus YCL011C, strain gbp2, hits give low values 0.979 | locus YCL016C, strain dcc1, hits give low values 0.98 | locus YCL029C, strain bik1, hits give low values 0.963 | locus YCL069W, strain vba3, hits give low values 1.01 | locus YCR088W, strain abp1, hits give low values 0.994 | locus YDL005C, strain med2, hits give low values 0.975 | locus YDL035C, strain GPR1, hits give low values 1.01 | locus YDL040C, strain nat1, hits give low values 0.99 | locus YDL074C, strain BRE1, hits give low values 0.983 | locus YDL101C, strain DUN1, hits give low values 0.992 | locus YDL185W, strain tfp1, hits give low values 0.952 | locus YDL192W, strain arf1, hits give low values 0.986 | locus YDR001C, strain nth1, hits give low values 0.988 | locus YDR069C, strain doa4, hits give low values 0.968 | locus YDR101C, strain arx1, hits give low values 1 | locus YDR137W, strain rgp1, hits give low values 0.973 | locus YDR159W, strain sac3, hits give low values 1.03 | locus YDR162C, strain NBP2, hits give low values 0.972 | locus YDR195W, strain ref2 0.942 | locus YDR297W, strain sur2, hits give low values 0.978 | locus YDR318W, strain mcm21, hits give low values 0.996 | locus YDR334W, strain swr1, hits give low values 0.985 | locus YDR335W, strain msn5, hits give low values 0.978 | locus YDR388W, hits give low values 0.978 | locus YDR392W, strain spt3, hits give low values 1.01 | locus YDR502C, strain sam2, hits give low values 0.971 | locus YEL003W, strain gim4, hits give low values 0.986 | locus YEL037C, strain rad23, hits give low values 0.998 | locus YEL061C, strain CIN8 (second series), hits give low values 0.999 | locus YER015W, strain faa2, hits give low values 0.988 | locus YER016W, strain bim1, hits give low values 0.96 | locus YER110C, hits give low values 0.97 | locus YER111C, strain swi4, hits give low values 0.995 | locus YER155C, strain BEM2 (second series), hits give low values 0.999 | locus YER155C, strain BEM2, hits give low values 1.01 | locus YER167W, strain BCK2, hits give low values 1.01 | locus YFR010W, strain ubp6, hits give low values 1 | locus YGL078C, strain dbp3, hits give low values 0.988 | locus YGL086W, strain mad1, hits give low values 0.993 | locus YGL167C, strain pmr1, hits give low values 0.99 | locus YGL173C, strain kem1, hits give low values 1.01 | locus YGL227W, strain vid30, hits give low values 0.974 | locus YGL240W, strain doc1, hits give low values 0.98 | locus YGL248W, strain PDE1, hits give low values 0.991 | locus YGL253W, strain hxk2, hits give low values 0.976 | locus YGR078C, strain PAC10, hits give low values 0.986 | locus YGR135W, strain pre9, hits give low values 0.977 | locus YGR252W, strain gcn5, hits give low values 0.986 | locus YHR013C, strain ard1, hits give low values 0.957 | locus YHR027C, strain rpn1, hits give low values 0.982 | locus YHR030C, strain SLT2, hits give low values 0.977 | locus YHR079C, strain IRE1 (second series), hits give low values 0.987 | locus YHR079C, strain IRE1, hits give low values 1.01 | locus YHR094C, strain hxt1, hits give low values 0.975 | locus YHR129C, strain ARP1, hits give low values 0.982 | locus YHR142W, strain chs7, hits give low values 0.955 | locus YHR200W, strain rpn10, hits give low values 0.993 | locus YIL066C, strain RNR3, hits give low values 0.988 | locus YIL073C, strain SPO22, hits give low values 0.931 | locus YIL125W, strain kgd1, hits give low values 0.974 | locus YIR030C, strain dcg1, hits give low values 0.988 | locus YJL092W, strain hpr5, hits give low values 0.985 | locus YJL095W, strain BCK1 (second series), hits give low values 0.981 | locus YJL095W, strain BCK1, hits give low values 0.962 and 1 | locus YJL115W, strain asf1, hits give low values 0.958 | locus YJL129C, strain trk1, hits give low values 0.969 | locus YJL134W, strain LCB3, hits give low values 0.99 | locus YJL154C, strain vps35, hits give low values 0.986 | locus YJL164C, strain tpk1, hits give low values 0.993 | locus YJL166W, strain qcr8, hits give low values 0.965 | locus YJL168C, strain set2, hits give low values 0.983 | locus YJL187C, strain SWE1 (second series), hits give low values 0.977 | locus YJR066W, strain TOR1, hits give low values 0.934 | locus YJR075W, strain HOC1, hits give low values 0.988 | locus YKL009W, strain mrt4, hits give low values 0.983 | locus YKL068W, hits give low values 0.981 | locus YKL085W, strain MDH1 (second series), hits give low values 0.988 | locus YKL085W, strain MDH1, hits give low values 0.988 | locus YKL160W, strain elf1, hits give low values 0.964 | locus YKR001C, strain vps1, hits give low values 0.992 | locus YKR026C, strain gcn3, hits give low values 1 | locus YKR091W, strain srl3, hits give low values 0.964 | locus YLL001W, strain dnm1, hits give low values 1.01 | locus YLL026W, hits give low values 0.977 | locus YLL041C, strain sdh2, hits give low values 0.992 | locus YLR027C, strain aat2, hits give low values 0.965 | locus YLR039C, strain RIC1, hits give low values 0.994 | locus YLR058C, strain SHM2, hits give low values 0.982 | locus YLR102C, strain apc9, hits give low values 0.972 | locus YLR113W, strain HOG1, hits give low values 0.976 | locus YLR221C, strain rsa3, hits give low values 1.01 | locus YLR258W, strain gsy2, hits give low values 0.961 | locus YLR262C, strain YPT6 (second series), hits give low values 0.974 | locus YLR268W, strain sec22, hits give low values 0.984 | locus YLR320W, strain mms22, hits give low values 1.03 | locus YLR342W, strain FKS1 (second series), hits give low values 1.03 | locus YLR342W, strain FKS1, hits give low values 0.975 | locus YLR357W, strain rsc2, hits give low values 0.964 | locus YLR370C, strain arc18, hits give low values 0.973 | locus YLR371W, strain rom2, hits give low values 0.992 | locus YLR384C, strain iki3, hits give low values 0.983 | locus YLR418C, strain cdc73, hits give low values 1.02 | locus YML016C, strain PPZ1, hits give low values 1.01 | locus YML032C, strain rad52, hits give low values 0.996 | locus YML120C, strain ndi1, hits give low values 0.989 | locus YML124C, strain tub3, hits give low values 0.982 | locus YMR058W, strain fet3, hits give low values 0.979 | locus YMR078C, strain ctf18, hits give low values 0.986 | locus YMR125W, strain sto1, hits give low values 0.986 | locus YMR129W, hits give low values 0.975 | locus YMR205C, strain PFK2, hits give low values 1 | locus YMR223W, strain ubp8, hits give low values 0.981 | locus YMR231W, strain pep5, hits give low values 0.989 | locus YMR263W, strain SAP30, hits give low values 0.979 | locus YMR307W, strain GAS1, hits give low values 1.06 | locus YNL067W, strain RPL9B, hits give low values 0.967 | locus YNL071W, strain lat1, hits give low values 1 | locus YNL153C, strain GIM3, hits give low values 0.973 | locus YNL183C, strain NPR1, hits give low values 0.956 | locus YNL209W, strain ssb2, hits give low values 1 | locus YNL233W, strain BNI4, hits give low values 0.989 | locus YNL248C, strain rpa49, hits give low values 0.955 | locus YNL250W, strain rad50, hits give low values 0.969 | locus YNL271C, strain bni1, hits give low values 0.994 | locus YNL298W, strain CLA4, hits give low values 0.973 | locus YNL307C, strain MCK1, hits give low values 0.974 | locus YNL322C, strain KRE1 (second series), hits give low values 0.98 | locus YNR049C, strain mso1, hits give low values 0.966 | locus YNR052C, strain pop2, hits give low values 0.976 | locus YOL006C, strain TOP1, hits give low values 1.06 | locus YOL012C, strain htz1 0.635 | locus YOL147C, strain pex11, hits give low values 0.965 | locus YOR001W, strain rrp6, hits give low values 1.03 | locus YOR061W, strain CKA2, hits give low values 0.997 | locus YOR069W, strain VPS5, hits give low values 0.99 | locus YOR070C, strain gyp1, hits give low values 0.993 | locus YOR080W, strain dia2, hits give low values 0.974 | locus YOR083W, strain WHI5, hits give low values 0.974 | locus YOR106W, strain vam3, hits give low values 0.963 | locus YOR136W, strain idh2, hits give low values 0.981 | locus YOR144C, strain elg1, hits give low values 0.982 | locus YOR184W, strain ser1, hits give low values 1.01 | locus YOR231W, strain MKK1, hits give low values 0.988 | locus YOR265W, strain rbl2, hits give low values 0.968 | locus YOR270C, strain vph1, hits give low values 0.999 | locus YOR290C, strain snf2, hits give low values 0.96 | locus YOR316C, strain cot1, hits give low values 0.97 | locus YPL051W, strain arl3, hits give low values 0.977 | locus YPL078C, strain atp4, hits give low values 0.979 | locus YPL106C, strain sse1, hits give low values 0.986 | locus YPL240C, strain hsp82, hits give low values 0.982 | locus YPL241C, strain CIN2, hits give low values 0.994 | locus YPL256C, strain CLN2, hits give low values 0.993 | locus YPR119W, strain clb2, hits give low values 0.995 | locus YPR141C, strain kar3, hits give low values 0.97 | locus YPR163C, strain tif3, hits give low values 0.962 | locus YPR167C, strain met16, hits give low values 0.988 | strain wtn01, hits give low values 0.985
